Where “and” joins values, the source holds several entries; their conditions need not be identical. Equal values may be shown once. Records with an inconclusive call do not appear. Entries that show only a call come without a potency. Calls of active or inactive are those of the source. Unless noted, calls follow the shape of the dose curve; as a rule, active = well fitted curve in the direction sought with a large enough effect; inconclusive = small, poorly fitted or top-dose-only effect, or another doubt; inactive = no such curve, though single readings can be large; an effect the other way counts as inactive or inconclusive.
Legend:
[1] = molecular target: Luciferin 4-monooxygenase (Photinus pyralis) (UniProt P08659); assay: Biochemical firefly luciferase enzyme assay for NPC (AID 624030);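 also: purified P. pyralis luciferase at 10 nM with luciferin and ATP substrate; nearly all actives have a fitted effect of over 70% in size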
In short: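 Counter-screen for direct inhibition of the luciferase enzyme by approved-drug library compounds, run at 10 nM enzyme in 50 mM Tris acetate (final). Luminescence was read within 5 min of enzyme-buffer addition and normalized to PTC124 versus DMSO (0%).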

[2] = molecular target: Glutathione peroxidase 1 (Homo sapiens) (UniProt P07203); assay: Primary qHTS Assay for Inhibitors of Recombinant Selenoprotein Glutathione Peroxidase 1 (GPX1) (AID 1845191); also: nearly all actives have a fitted effect of over 65% in size
In short: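 Recombinant GPX1 (10 nM final) was preincubated with compound for 30 min at room temperature, then reacted with 1 mM GSH, 0.5 mM CHP, 0.5 mM NADPH and 100 nM glutathione reductase; NADPH fluorescence (340/450 nm) was read at 0 and 15 min.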

[3] = molecular target: Phospholipid hydroperoxide glutathione peroxidase GPX4 (Homo sapiens) (UniProt P36969); assay: Primary qHTS Assay for Inhibitors of Recombinant Selenoprotein Glutathione Peroxidase 4 (GPX4) (AID 1845192); also: nearly all actives have a fitted effect of over 65% in size
In short: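 GR-coupled readout: 100 nM GR, 1 mM GSH, 0.5 mM NADPH; NADPH fluorescence (ex 340/em 450 nm) read at t=0 and after 15 min RT. GPX4 200 nM, preincubated 30 min with compound; substrate 0.5 mM CHP.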

[4] = qHTS profiling for inhibitors of Plasmodium falciparum proliferation (AID 504749); also: potency is read from the fitted curve at half-maximal effect; as to all read-outs here: nearly all actives have a fitted effect of over 60% in size; conditions: P. falciparum in erythrocytes, SYBR Green DNA, 72 h; for activity, negative = inhibition: at 28.7 µM (top of the series)
In short: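 P. falciparum-infected erythrocytes (0.3% parasitemia, 2.5% hematocrit final) were exposed to compounds for 72 h at 37 C in 5% CO2, then lysed with SYBR Green buffer overnight at room temperature; parasite DNA fluorescence was normalized to artemisinin and DMSO controls.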

[5] = Cell Viability - N2a (AID 540); conditions: N2a mouse neuroblastoma cell viability; activity change, negative = cytotoxicity: at 92.2 µM (top of the series); also: nearly all actives have a fitted effect of over 45% in size
In short: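 Mouse neuroblastoma N2a cells (1500/well) were preincubated 5 hr at 37 °C, then exposed to compounds for 40 hr at 37 °C in complete medium. Viability was read as intracellular ATP by CellTiter-Glo luminescence; AC50 from Hill fits.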

[6] = Cell Viability - LYMP2-016 (AID 984);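 also: cells exposed to compound for 24 hours at 37 °C; nearly all actives have a fitted effect of over 55% in size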
In short: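 Acute toxicity in a Coriell human lymphoblastoid line is scored as loss of intracellular ATP over 24 h of treatment in complete medium. CellTiter-Glo signal is fitted across concentrations with the Hill equation to give AC50.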

[7] = molecular target: Estrogen receptor (Homo sapiens) (UniProt P03372); assay: qHTS assay for small molecule agonists of estrogen receptor alpha signaling (AID 588514; calls by dose curve; also: nearly all actives have a fitted effect of over 70% in size)
In short: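 ER-alpha-UAS-bla GripTite HEK 293 cells in medium with 2% charcoal/dextran-treated FBS were treated with compound titrations at 37 C for 18 hrs; beta-lactamase reporter read by CCF4 fluorescence after 2 hrs at RT.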

[8] = molecular target: Glucocorticoid receptor (Homo sapiens) (UniProt P04150); assay: qHTS assay for small molecule antagonists of glucocorticoid receptor signaling (AID 588533; active = well fitted inhibition curve with a large enough effect in the signal ratio, with a control signal flat, not every such curve was filed as active; the % refers to the signal ratio;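 also: cells stimulated with 2 nM dexamethasone as agonist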)
In short: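 Antagonist-mode qHTS: compound titrations added to GRE-bla HeLa cells, then dexamethasone 2 nM final; 18 h, 37 C. CCF4 FRET fluorescence normalized to dexamethasone and DMSO; IC50 from Hill fit.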

[9] = qHTS assay for small molecule antagonists of peroxisome proliferator-activated receptor delta signaling (AID 588535; active = well fitted inhibition curve with a large enough effect in the signal ratio, with a control signal flat, not every such curve was filed as active; the % refers to the signal ratio;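 as to max response: cells co-treated with a PPAR-delta agonist as stimulator during compound exposure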); conditions: HEK293T PPARd-UAS-bla, beta-lactamase FRET ratio, 18 h; 460 nm channel
In short: (§1)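 GeneBLAzer PPAR-delta-UAS-bla HEK293T cells in medium with 2% charcoal/dextran FBS were preincubated 5 hrs at 37 C, then given compounds, incubated 18 hrs at 37 C, and read by CCF4 beta-lactamase fluorescence; IC50 from Hill fits.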

[10] = molecular target: Peroxisome proliferator-activated receptor delta (Homo sapiens) (UniProt Q03181); assay: as above
In short: as §1

[11] = molecular target: Peroxisome proliferator-activated receptor gamma (Homo sapiens) (UniProt P37231); assay: qHTS assay for small molecule antagonists of peroxisome proliferator-activated receptor gamma signaling (AID 588537; active = well fitted inhibition curve with a large enough effect in the signal ratio, with a control signal flat, not every such curve was filed as active; the % refers to the signal ratio;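 also: reporter cells co-stimulated with 50 nM rosiglitazone agonist during compound treatment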)
In short: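 PPAR-gamma-UAS-bla HEK293 cells (3000/well, 1% charcoal/dextran-stripped FBS) were preincubated 6-6.5 h at 37 C, given titrated compounds, then stimulated with 50 nM rosiglitazone for 16 h. Beta-lactamase activity was read with CCF4 dye; IC50 came from Hill fits.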

[12] = qHTS assay for small molecule agonists of the antioxidant response element (ARE) signaling pathway (AID 651741; active = well fitted activation curve with a large enough effect in the signal ratio; the % refers to the signal ratio; also: potency is read from the fitted curve at half-maximal effect)
In short: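 ARE-bla HepG2 cells (beta-lactamase reporter under ARE control) were plated at 2,000 cells/well, preincubated 5 h at 37 C/5% CO2, then treated with DMSO-dissolved compounds for 16 h at 37 C; LiveBLAzer B/G FRET substrate added, fluorescence read after 2 h at room temperature.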

[13] = molecular target: Nuclear receptor ROR-gamma (Homo sapiens) (UniProt P51449); assay: qHTS assay for small molecule antagonists of the retinoid-related orphan receptor gamma (ROR-gamma) signaling pathway (AID 651802); also: nearly all actives have a fitted effect of over 60% in size
In short: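 CHO cells carrying TET-inducible ROR-gamma and an ROR response element–luciferase reporter were exposed to compound, then induced with doxycycline. After 16hr at 37C, luminescence was read; lower signal indicates antagonism.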

[14] = Cellular Toxicity (caspase-3) HepG2 (AID 654);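 also: cells exposed to compound for 16 hours before reading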
In short: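 HepG2 cells (1500/well) in complete medium were treated with compounds for 16 hr at 37 °C. Caspase-3/7 activity was then read as luminescence from peptide-aminoluciferin cleavage. AC50 came from Hill fits, normalized to DMSO and 100 uM tamoxifen.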

[15] = Cellular Toxicity (caspase-3) HUV-EC-C (AID 656)
In short: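 Read-out: luminescence proportional to caspase 3/7 activity, measured 20 min after adding Caspase-Glo 3/7 reagent. Cells (HUV-EC-C) had received compound for 16 hr at 37°C. Increases relative to DMSO and 100 uM tamoxifen gave concentration-response AC50 values.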

[16] = molecular target: Vitamin D3 receptor (Homo sapiens) (UniProt P11473); assay: qHTS assay for small molecule antagonists of vitamin D receptor signaling (AID 588541; calls by dose curve;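 also: receptor activated by calcitriol during compound treatment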)
In short: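 VDR-UAS-bla HEK293T cells (2000/well, 2% charcoal-stripped FBS) were treated with titrated compounds plus 1-alpha,25-dihydroxyvitamin D3 (50 nM or 3 nM final) for 16 h at 37 C. CCF4 beta-lactamase fluorescence was read; Hill fits gave IC50.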

Glutathione peroxidase 1 (Homo sapiens), sequence (P07203 whole entry, looked up): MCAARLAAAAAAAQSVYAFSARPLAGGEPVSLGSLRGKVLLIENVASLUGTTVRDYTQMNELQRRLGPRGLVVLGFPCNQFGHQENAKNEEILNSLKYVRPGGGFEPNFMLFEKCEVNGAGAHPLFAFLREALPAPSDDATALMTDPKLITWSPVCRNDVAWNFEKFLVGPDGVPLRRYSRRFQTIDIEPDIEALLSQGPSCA
Luciferin 4-monooxygenase (Photinus pyralis), sequence (P08659 whole entry, looked up): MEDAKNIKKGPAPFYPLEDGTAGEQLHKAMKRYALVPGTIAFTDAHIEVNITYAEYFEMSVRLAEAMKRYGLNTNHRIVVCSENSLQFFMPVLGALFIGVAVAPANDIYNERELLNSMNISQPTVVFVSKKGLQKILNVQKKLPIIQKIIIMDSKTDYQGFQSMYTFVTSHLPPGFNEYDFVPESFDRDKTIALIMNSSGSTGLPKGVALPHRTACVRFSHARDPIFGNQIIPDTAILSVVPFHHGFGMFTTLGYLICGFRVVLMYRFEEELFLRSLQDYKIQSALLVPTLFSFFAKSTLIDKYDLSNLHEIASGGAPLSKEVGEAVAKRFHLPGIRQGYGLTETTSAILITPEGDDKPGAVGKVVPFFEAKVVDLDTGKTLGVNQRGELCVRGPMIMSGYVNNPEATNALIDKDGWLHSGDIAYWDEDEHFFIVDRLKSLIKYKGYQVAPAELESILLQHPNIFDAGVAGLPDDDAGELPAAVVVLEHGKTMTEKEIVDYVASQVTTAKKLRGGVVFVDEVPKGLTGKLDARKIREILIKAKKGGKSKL
Glucocorticoid receptor (Homo sapiens), sequence (P04150 whole entry, looked up): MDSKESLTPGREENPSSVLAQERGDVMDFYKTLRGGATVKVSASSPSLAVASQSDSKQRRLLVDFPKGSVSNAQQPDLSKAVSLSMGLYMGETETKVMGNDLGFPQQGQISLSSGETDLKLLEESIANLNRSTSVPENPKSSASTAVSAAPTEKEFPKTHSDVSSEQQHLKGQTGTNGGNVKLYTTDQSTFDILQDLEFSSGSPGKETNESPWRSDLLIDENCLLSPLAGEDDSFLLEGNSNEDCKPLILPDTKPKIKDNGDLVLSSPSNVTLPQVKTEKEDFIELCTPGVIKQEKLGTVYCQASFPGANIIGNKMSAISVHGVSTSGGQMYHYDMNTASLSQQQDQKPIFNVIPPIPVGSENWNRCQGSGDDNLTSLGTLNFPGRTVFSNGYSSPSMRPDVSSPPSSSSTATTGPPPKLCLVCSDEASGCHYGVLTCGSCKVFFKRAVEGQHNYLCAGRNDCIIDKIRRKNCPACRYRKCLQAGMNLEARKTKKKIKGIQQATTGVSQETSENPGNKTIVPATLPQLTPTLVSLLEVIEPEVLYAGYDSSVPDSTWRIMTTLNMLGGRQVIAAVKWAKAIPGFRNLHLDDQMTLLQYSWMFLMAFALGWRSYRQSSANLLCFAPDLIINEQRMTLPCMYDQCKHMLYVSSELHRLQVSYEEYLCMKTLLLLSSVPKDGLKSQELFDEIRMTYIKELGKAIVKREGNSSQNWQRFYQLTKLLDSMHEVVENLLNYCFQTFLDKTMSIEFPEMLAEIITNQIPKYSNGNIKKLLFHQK
Phospholipid hydroperoxide glutathione peroxidase GPX4 (Homo sapiens), sequence (P36969 whole entry, looked up): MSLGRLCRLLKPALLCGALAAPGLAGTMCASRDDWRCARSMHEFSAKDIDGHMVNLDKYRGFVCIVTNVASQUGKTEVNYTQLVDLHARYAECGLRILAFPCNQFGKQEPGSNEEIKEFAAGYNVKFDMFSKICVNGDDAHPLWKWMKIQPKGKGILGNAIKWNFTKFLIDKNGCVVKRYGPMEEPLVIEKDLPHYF
Estrogen receptor (Homo sapiens), sequence (P03372 whole entry, looked up): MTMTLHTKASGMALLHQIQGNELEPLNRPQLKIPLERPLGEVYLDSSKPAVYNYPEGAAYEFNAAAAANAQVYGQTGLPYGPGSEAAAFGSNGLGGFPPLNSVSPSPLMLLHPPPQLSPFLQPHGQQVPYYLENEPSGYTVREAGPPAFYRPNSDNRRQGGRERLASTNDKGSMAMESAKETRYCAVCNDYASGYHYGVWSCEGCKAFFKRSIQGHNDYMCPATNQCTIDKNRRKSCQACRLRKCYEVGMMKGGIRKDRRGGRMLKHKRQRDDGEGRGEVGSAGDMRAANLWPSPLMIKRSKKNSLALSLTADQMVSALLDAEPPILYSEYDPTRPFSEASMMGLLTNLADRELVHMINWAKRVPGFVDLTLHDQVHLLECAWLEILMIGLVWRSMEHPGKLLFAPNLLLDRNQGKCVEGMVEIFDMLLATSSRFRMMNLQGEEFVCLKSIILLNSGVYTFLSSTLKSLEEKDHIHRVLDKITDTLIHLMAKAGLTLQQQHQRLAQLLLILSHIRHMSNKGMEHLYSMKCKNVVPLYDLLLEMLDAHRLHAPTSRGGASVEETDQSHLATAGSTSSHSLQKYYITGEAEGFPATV
Vitamin D3 receptor (Homo sapiens), sequence (P11473 whole entry, looked up): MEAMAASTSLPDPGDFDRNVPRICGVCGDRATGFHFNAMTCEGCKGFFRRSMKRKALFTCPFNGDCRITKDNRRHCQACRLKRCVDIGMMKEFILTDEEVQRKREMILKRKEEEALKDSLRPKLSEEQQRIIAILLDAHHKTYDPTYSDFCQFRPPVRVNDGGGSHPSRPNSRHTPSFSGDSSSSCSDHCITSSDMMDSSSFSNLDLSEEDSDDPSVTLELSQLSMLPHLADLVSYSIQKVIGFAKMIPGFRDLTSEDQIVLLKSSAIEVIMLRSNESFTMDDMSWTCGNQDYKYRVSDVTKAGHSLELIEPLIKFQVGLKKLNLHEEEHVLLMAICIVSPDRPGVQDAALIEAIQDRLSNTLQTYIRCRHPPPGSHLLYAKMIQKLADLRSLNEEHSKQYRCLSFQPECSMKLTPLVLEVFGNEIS
Peroxisome proliferator-activated receptor delta (Homo sapiens), sequence (Q03181 whole entry, looked up): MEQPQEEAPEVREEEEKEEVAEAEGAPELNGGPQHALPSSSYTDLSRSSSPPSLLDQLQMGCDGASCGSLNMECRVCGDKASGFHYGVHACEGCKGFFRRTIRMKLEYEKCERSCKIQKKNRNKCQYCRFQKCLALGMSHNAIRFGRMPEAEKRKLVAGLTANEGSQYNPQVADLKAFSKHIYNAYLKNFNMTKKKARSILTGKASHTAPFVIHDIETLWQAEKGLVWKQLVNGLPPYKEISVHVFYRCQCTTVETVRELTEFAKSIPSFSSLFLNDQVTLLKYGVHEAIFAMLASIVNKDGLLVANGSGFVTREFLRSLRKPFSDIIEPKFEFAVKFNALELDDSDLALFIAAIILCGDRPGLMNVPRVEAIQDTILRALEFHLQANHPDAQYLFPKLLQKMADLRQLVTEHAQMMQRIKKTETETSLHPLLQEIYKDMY
Nuclear receptor ROR-gamma (Homo sapiens), sequence (P51449 whole entry, looked up): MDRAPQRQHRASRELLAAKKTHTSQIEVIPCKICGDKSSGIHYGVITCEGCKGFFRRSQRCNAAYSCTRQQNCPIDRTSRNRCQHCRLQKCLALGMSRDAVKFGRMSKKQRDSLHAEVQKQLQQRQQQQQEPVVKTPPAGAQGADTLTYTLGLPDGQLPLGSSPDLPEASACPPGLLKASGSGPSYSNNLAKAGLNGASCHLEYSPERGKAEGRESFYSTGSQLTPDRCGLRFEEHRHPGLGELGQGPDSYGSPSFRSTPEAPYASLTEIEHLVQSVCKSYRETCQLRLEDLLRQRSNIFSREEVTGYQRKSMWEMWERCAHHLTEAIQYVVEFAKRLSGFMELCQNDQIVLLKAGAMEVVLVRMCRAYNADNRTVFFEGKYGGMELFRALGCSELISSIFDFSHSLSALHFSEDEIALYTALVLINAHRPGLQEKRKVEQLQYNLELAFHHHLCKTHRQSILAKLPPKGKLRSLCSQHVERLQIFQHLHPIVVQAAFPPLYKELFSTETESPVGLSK
Peroxisome proliferator-activated receptor gamma (Homo sapiens), sequence (P37231 whole entry, looked up): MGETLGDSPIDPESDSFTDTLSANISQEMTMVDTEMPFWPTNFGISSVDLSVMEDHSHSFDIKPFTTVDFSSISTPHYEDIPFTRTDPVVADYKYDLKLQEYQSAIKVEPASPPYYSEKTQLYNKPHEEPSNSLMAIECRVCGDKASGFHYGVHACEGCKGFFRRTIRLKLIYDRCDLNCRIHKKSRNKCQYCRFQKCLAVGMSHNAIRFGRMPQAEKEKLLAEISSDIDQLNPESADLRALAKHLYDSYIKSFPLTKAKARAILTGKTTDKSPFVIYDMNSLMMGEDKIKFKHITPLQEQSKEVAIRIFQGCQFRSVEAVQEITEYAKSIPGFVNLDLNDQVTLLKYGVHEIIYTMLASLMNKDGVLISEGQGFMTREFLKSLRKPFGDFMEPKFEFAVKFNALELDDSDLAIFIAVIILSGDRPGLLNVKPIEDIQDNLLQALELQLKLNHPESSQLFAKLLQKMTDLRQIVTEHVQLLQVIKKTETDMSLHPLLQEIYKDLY

SMILES: CC1CCC(C(C)C)C(OC(=O)c2ccccc2O)C1 (stereo unspecified)
- Potency [1]: inactive
- Potency [2]: inactive
- Potency [3]: inactive
- activity, negative = inhibition ([4]; parasite line A): -1.98% (inactive)
- activity, negative = inhibition ([4]; parasite line B): 8.37% (inactive)

SMILES: CC(C)(CO)C(O)C(=O)NCCCC(=O)O (stereo unspecified)
- Potency [1]: inactive
- Potency [2]: inactive
- Potency ([4]; parasite line A): 14.1 nM (active)

SMILES: Cc1cc(CC(C)CC(C)(C)C)n(O)c(=O)c1 (stereo unspecified)
- Potency [1]: inactive
- Potency [2]: inactive
- Potency ([4]; parasite line A): 1780 nM (active)
- Potency ([4]; parasite line B): 1000 nM (active)

SMILES: O=c1cc(-c2cccc(O)c2)oc2c(O)c(O)ccc12
- Potency [2]: inactive

SMILES: O=C(O)c1ccccc1C(c1ccc(O)cc1)c1ccc(O)cc1
- activity change, negative = cytotoxicity [5]: 6.19% (inactive)
- Potency [6]: inactive
- Potency [7]: inactive
- Potency [8]: inactive
- max response [9]: 8.38% and 8.06%
- Potency [10]: inactive
- outcome [11]: inactive
- Potency [12]: inactive
- Potency [13]: inactive
- Potency [2]: inactive
- Potency [3]: inactive

SMILES: Nc1nc(Cl)nc2c1ncn2C1CC(O)C(CO)O1 (stereo unspecified)
- Potency [1]: inactive
- Potency [2]: inactive

SMILES: C/C(O)=C(\C#N)C(=O)Nc1ccc(C(F)(F)F)cc1
- Potency [2]: inactive

SMILES: COc1ccc2nc(N)sc2c1
- outcome [14]: inactive
- outcome [15]: inactive
- Potency [7]: inactive
- Potency [8]: inactive
- outcome [16]: inactive
- Potency [12]: 54500 nM (active)
- Potency [13]: inactive

SMILES: CCNC(=O)CCC/C=C\C[C@@H]1[C@@H](/C=C/[C@@H](O)CCc2ccccc2)[C@H](O)C[C@@H]1O
- Potency [3]: inactive

SMILES: CC(C)=C/C(C)=N\Nc1nncc2ccccc12
- Potency [3]: inactive

Source: PubChem BioAssay (NCATS)
